By AC50 is commonly meant the concentration at which the activity in the assay is half-maximal.

The structures appear in SMILES notation. Screen size: about 16,000 compounds; about 5,100 (32%) were called active. Not shown: some 25% with an inconclusive outcome. The list shows a part of the results. Values without a mark were called inactive. Calls come from the whole dose curve; as a rule, active = well fitted curve in the direction sought with a large enough effect; inconclusive = small, poorly fitted or top-dose-only effect, or effect the other way; inactive = no such curve, though single readings can be large or run the other way.

This note sets out measurements from PubChem BioAssay AID1851 (National Center for Advancing Translational Sciences (NCATS), 2009).
% is set by controls: 0 for no effect and ±100 for the full control effect.

The target in the test is Cytochrome P450 3A4 (Homo sapiens) (UniProt P08684). Kind of test: Cytochrome panel assay with activity outcomes. Conditions: recombinant CYP, pro-luciferin dealkylation, luminescence, p450-cyp3a4; series mostly up to 57.1 µM; activity, negative = inhibition: at the top concentration.
Chain of Cytochrome P450 3A4 (Homo sapiens) (P08684 whole entry, looked up): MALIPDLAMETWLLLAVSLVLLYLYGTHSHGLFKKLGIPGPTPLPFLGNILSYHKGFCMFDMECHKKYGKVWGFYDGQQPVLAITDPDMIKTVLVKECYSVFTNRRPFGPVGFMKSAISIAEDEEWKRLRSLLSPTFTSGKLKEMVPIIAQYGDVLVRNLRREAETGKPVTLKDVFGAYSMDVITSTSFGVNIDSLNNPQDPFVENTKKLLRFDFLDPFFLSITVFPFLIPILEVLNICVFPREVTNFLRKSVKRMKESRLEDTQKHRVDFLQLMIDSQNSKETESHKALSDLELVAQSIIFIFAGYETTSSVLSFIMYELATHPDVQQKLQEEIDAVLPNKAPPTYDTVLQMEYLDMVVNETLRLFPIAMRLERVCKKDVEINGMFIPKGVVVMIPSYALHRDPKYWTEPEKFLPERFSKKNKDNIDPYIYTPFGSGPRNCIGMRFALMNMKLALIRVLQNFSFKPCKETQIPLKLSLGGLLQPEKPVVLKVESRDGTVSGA
Turning to `CCC(=O)Nc1ccccc1C(=O)OCC(=O)c1ccccc1`, the “activity, negative = inhibition” value was -9.57%.
On to `COc1ccc2c(Cc3c4ccccc4cc4ccccc34)cncc2c1O`, for which the AC50 was 1 µM (active).
For `COc1cccc(-c2nccc(NC3CCNCC3)n2)c1`, the “activity, negative = inhibition” value was -19.4%.
The same measure, in the same setting: the figure for `O=C(NNC(=O)c1ccccc1-n1cccc1)c1ccccc1` is -20.3%; for `CC1=NN(c2ccccc2)C(=O)C1C(=O)c1ccc(Cl)cc1` (centres undefined) it is -25.5%.
Consider `COc1ccc2cc3cc(C(=O)NCCN4CCN(c5ccccc5F)CC4)oc3nc2c1`, for which the AC50 was 14.1 µM (active).
For the compound `CN(C)C[C@H]1CCC2=C(C1=O)C(c1ccc(Cl)c(Cl)c1)C1=C(CC[C@H](CN(C)C)C1=O)O2`, the AC50 is 0.398 µM (active).
Turning to `O=C(O)C(Cl)(c1ccccc1)c1ccccc1`, the activity, negative = inhibition was -5.68% [at 11.4 µM].
On the same count and under the same terms, the figure for `CCCc1nnc(NC(=O)c2cccs2)s1` is -3.1%.
With `Cc1ccc(S(=O)(=O)N2CCN(C(=O)c3ccccc3)C2C(C)C)cc1` (centres undefined), the AC50 is 2 µM (active).
`COc1cccc2c1OC[C@@H](CO)[C@H]2N(C)C(=O)Nc1ccc(Cl)cc1Cl`: the AC50 was 14.1 µM (active).
On the same count and under the same terms, with `CN(C)C(=O)c1ccc(-c2nc(NCc3cccs3)c3ccccc3n2)cc1` the figure was 15.8 µM (active).
Consider `CCn1c(SCC(=O)Nc2ccccc2C(=O)OC)nnc1-c1ccc(N)cc1`, for which the half-maximal activity concentration (AC50) was 0.631 µM (active).
On the same count and under the same terms, the figure for `COc1ccc(N2C(=O)CC(S/C(N)=N/N=C(\C)c3cccs3)C2=O)cc1` (centres undefined) is 14.1 µM (active).
For the compound `CCC#CCOCC(=O)Nc1ccccc1`, the “activity, negative = inhibition” value is 19.9%.
Still for that read-out and setting: with `COC(=O)N1CCC[C@@]2(CCN(c3ncccn3)C2)C1` the figure was -17.7%; with `NC(N)=NC(N)=Nc1ccccc1`, -12.3%.
On the same count and under the same terms, the figure for `CC(C)CC(=O)N1CCN(Cc2cccc(F)c2)CC1` is -12.1%.
Turning to `CCCC(=O)Nc1nnc(CCN2CCCCC2)s1`, the “activity, negative = inhibition” value was 1.59%.
As to `CC(=O)c1c(C)nc(-c2ccccc2)n1O`, the “activity, negative = inhibition” value is -11%.
Same read-out and setting: with `O=C(Nc1ccccc1-c1nc2ccccc2[nH]1)c1ccc(S(=O)(=O)N2CCCCC2)cc1` the figure was -23.2% [at 2.29 µM]; with `Cc1ccc(OC(=O)c2cccc(C(=O)Oc3ccc(C)cc3)n2)cc1`, 6.37% [at 11.4 µM].
On to `Cc1ccc(C(=O)NCCCN2CCOCC2)cc1N1CCCC1=O`, for which the “activity, negative = inhibition” value was 15.8%.
The same measure, in the same setting: with `CCOC(=O)N1CCN(C(=O)c2cnc3n(c2=O)CCS3)CC1` the figure was -1.95%.
Turning to `CO[C@H]1COC(=O)C/C=C\[C@H](C)[C@@H](NS(=O)(=O)c2ccc(C)cc2)COC(=O)C/C=C\[C@@H]1C`, the AC50 was 3.16 µM (active).
With `Cc1cc2nc(C)n(CCCN)c2cc1C`, the “activity, negative = inhibition” value is -18.2%.
Turning to `Cc1ccccc1C(=O)NNC(=O)c1ccc(F)cc1`, the “activity, negative = inhibition” value is -5.86%.
On to `CC(C)C(=O)NC(=S)Nc1ccccc1C(=O)Nc1ccccc1`, for which the activity, negative = inhibition was 11.2% [at 2.29 µM].
Take `Cc1cc(C)c(C#N)c(SCC(=O)C(C)(C)C)n1`: the activity, negative = inhibition was -0.356% [at 2.29 µM].
With `Cc1ccc(=O)n(-c2ccccc2)c1`, the “activity, negative = inhibition” value was -17.9%.
With `COc1ccc(CNc2ncnc3ccc(-c4ccccc4OC)cc23)c(OC)c1`, the AC50 was 2 µM (active).
In the case of `O=C(Oc1ccc2ccccc2c1Br)N1CCCCCC1`, the AC50 was 14.1 µM (active).
Take `COc1ccc2nc3cc(Cl)ccc3c(Nc3ccc(O)c(CN4CCN(C)CC4)c3)c2c1`: the activity, negative = inhibition was 2.77% [at 11.4 µM].
On the same count and under the same terms, with `Cn1cc(C(=O)c2cccc(Cl)c2Cl)cc1C(=O)O` the figure was 10.6%.
On to `CCOC(=O)c1cnc2c(cnn2C)c1NCCCN(C)C`, for which the “activity, negative = inhibition” value is -8.88%.
In the case of `O=C(N/C(=C/c1ccc(Br)cc1)c1nc2ccccc2[nH]1)c1ccco1`, the AC50 was 1.58 µM (active).
With `O=C(CCCn1cnc([N+](=O)[O-])n1)Nc1ccc(Cl)c(Cl)c1`, the AC50 is 14.1 µM (active).
As to `COC(=O)C1(C)C=C2C(=C(c3ccccc3)C(=O)C2C)CN1` (centres undefined), the concentration at half-maximal activity (AC50) was 10 µM (active).
Consider `CN(C)CCOC(=O)c1ccc(N)cc1`, for which the activity, negative = inhibition is -4.56% [at 11.4 µM].
`COc1ccc(C(=O)N2CCCCC2)cc1S(=O)(=O)Nc1ccccc1`: the AC50 is 12.6 µM (active).
`CCOc1ccc(-n2c(=O)[nH]cc(C(=O)N3CCCc4ccccc43)c2=O)cc1`: the “activity, negative = inhibition” value was -29.5%.
For the compound `CC1(C)CCC=[N+]1[O-]`, the “activity, negative = inhibition” value was 16.1%.
For the compound `COc1ccc(-c2nn3cnnc3s2)cc1OC`, the AC50 is 14.1 µM (active).
Same read-out and setting: the figure for `COc1ccc2c(c1)C(c1ccc([N+](=O)[O-])cc1)=NNC(c1ccco1)=N2` is 14.1 µM (active).
For `CCOc1ccccc1Oc1coc2cc(OC)ccc2c1=O`, the “activity, negative = inhibition” value was 20.6%.
On the same count and under the same terms, with `C[C@H](O)[C@H](O)[C@@H]1CNc2nc(N)[nH]c(=O)c2N1` the figure was -6.18%.
Consider `COc1ccc(C(=O)Nc2ccc(OCC(F)(F)C(F)F)c(C(F)(F)F)c2)cc1OC`, for which the “activity, negative = inhibition” value is -15.7%.
Still for that read-out and setting: with `O=C(CN(Cc1ccccc1)S(=O)(=O)c1ccc2c(c1)OCCO2)N/N=C/c1ccc(F)cc1` the figure was 0.145% [at 2.29 µM].
In the case of `C[C@@H](C(=O)Nc1ccc2ccccc2c1)[C@H]1C[C@]1(C)[C@H](NS(=O)(=O)c1ccc(-c2ccccc2)cc1)c1ccccc1`, the AC50 was 10 µM (active).
For the compound `COc1ccc(CNc2ccnc(-c3ccc(C(=O)N(C)C)cc3)n2)c(OC)c1`, the AC50 is 3.98 µM (active).
On the same count and under the same terms, the figure for `FC(F)(F)c1ccc(N2CCOCC2)c(Nc2nc3ccccc3n3cnnc23)c1` is 22.4 µM (active); for `FC(F)(F)c1ccccc1-c1ccc2ncnc(NCc3cccs3)c2c1` it is 5.01 µM (active).
Consider `CCCNC(=O)OC[C@@H]1O[C@H](CCO/N=C\[C@@H](C)[C@H](OCc2ccccc2)C(C)C)C=C[C@@H]1Oc1ccc(OC)cc1`, for which the AC50 is 3.98 µM (active).
Take `Cc1cc(N2CCOCC2)ncc1[N+](=O)[O-]`: the activity, negative = inhibition was 8.16% [at 2.29 µM].
Regarding `COc1ccc(CNC(=O)C2CC(c3ccc(OC)cc3)=NO2)cc1` (centres undefined), the “activity, negative = inhibition” value is 2.43%.
As to `Cc1ccnc2nc(C(=O)OCC(=O)Nc3ccc4c(c3)OC(F)(F)O4)nn12`, the “activity, negative = inhibition” value was 24.8%.
`Cc1cccc(-c2nsc(SCC(=O)Nc3nccs3)n2)c1`: the AC50 is 3.55 µM (active).
Regarding `COc1ccc(NC(=O)N2CC3(CCN(S(C)(=O)=O)CC3)C2)cc1`, the “activity, negative = inhibition” value was -25.7%.
In the case of `COc1ccc(COC(=O)N/N=C2/C[C@@H](O)[C@@H](O)[C@@H]3[C@@H]4C(=O)N(c5cccc(Oc6ccccc6)c5)C(=O)[C@H]4CC[C@H]23)cc1`, the AC50 is 3.16 µM (active).
As for `Oc1cc2c(cc1O)CN(C(=S)NCCc1ccc(Cl)cc1)CCC2`, the AC50 is 3.16 µM (active).
Turning to `Cc1ccc(S(=O)(=O)Nc2nc(C)c(NC(=O)Nc3ccc(Cl)cc3Cl)s2)cc1`, the AC50 is 15.8 µM (active).
Still for that read-out and setting: the figure for `Cc1cccc(NS(=O)(=O)c2c(C)n[nH]c2C)c1` is 25.1 µM (active); for `CC(C)OC(=O)c1nnn(-c2nonc2N)c1CSc1ccccn1` it is 0.398 µM (active).
For the compound `CC(=O)CCCCn1c(=O)c2c(ncn2C)n(C)c1=O`, the activity, negative = inhibition is -0.936% [at 25.6 µM].
On the same count and under the same terms, with `O=C(NCCN1CCN(Cc2ccccc2)CC1)C1c2ccccc2C(=O)N2CCc3ccccc3C12` (centres undefined) the figure was -22.2% [at 2.29 µM]; with `CCn1c(SCC(=O)OC)nnc1C1CCCCC1`, -11.2%.
On to `CCCCc1ccc(-c2csc(/C(C#N)=C/c3ccc(C)o3)n2)cc1`, for which the AC50 was 12.6 µM (active).
`O=C(c1cnccn1)N1CCC2(CCCN(c3ccccc3)C2)CC1`: the concentration at half-maximal activity (AC50) was 1.58 µM (active).
For `COC(=O)c1cc(OC)c(OC)cc1NC(=S)N1CCCCC1`, the AC50 was 3.98 µM (active).
On to `O=C1NC(=S)N/C1=C/c1cccc([N+](=O)[O-])c1O`, for which the “activity, negative = inhibition” value was -21.1%.
Still for that read-out and setting: with `Cc1sc(NC(=O)c2ccccc2)c(C(=O)NCCN(C)C)c1C` the figure was -2.43%.
The same measure, in the same setting: with `O=C(COc1ccccc1)Nc1ccc(-c2nnc(-c3ccco3)o2)cc1` the figure was 18.1%.
As to `N#Cc1ccccc1/C=N/Nc1nc(-c2ccccc2)c2cc(Cl)ccc2n1`, the AC50 is 6.31 µM (active).
For `COC(=O)C(C)(C(=O)OC)c1ccc([N+](=O)[O-])cn1`, the “activity, negative = inhibition” value is -3.67%.
`O=C1c2ccccc2-c2ccc(NC(=O)[C@H]3CCCC[C@@H]3C(=O)O)cc21`: the activity, negative = inhibition is -29% [at 11.4 µM].
Consider `O=C1CSC(c2ccccn2)N1c1ccc(Cl)c(Cl)c1` (centres undefined), for which the “activity, negative = inhibition” value was 11%.
On the same count and under the same terms, with `CN(C)CCCN1CCC2(CCC(C(C)(C)C)CC2)CC1` the figure was 1.95% [at 11.4 µM]; with `Fc1ccc(-c2cnc(-c3cccs3)o2)cc1`, 0.322%; with `CCOC(=O)CC(NC(=O)c1cccs1)c1ccc(OCC)cc1` (centres undefined), -4.62%.
Same read-out and setting: the figure for `COc1ncc2nc(-c3ccc(Cl)cc3)c(=O)n(-c3ccccc3)c2n1` is 11.2%; for `O=S(=O)(c1ccccc1)N1CCC2(CC1)CN(Cc1nccs1)C2` it is 22.3%.
Take `O=C(NC(=S)N(CCCCO)C1CCCCC1)c1sc2ccccc2c1Cl`: the AC50 is 3.16 µM (active).
In the case of `O=C(CCCCCn1c(=O)[nH]c2ccsc2c1=O)NCc1ccc2c(c1)OCO2`, the AC50 is 0.631 µM (active).
On to `O=C(O)C(=O)/C=C(\O)c1ccc(Br)cc1`, for which the activity, negative = inhibition was -7.81% [at 11.4 µM].
Same read-out and setting: the figure for `NC(N)=NC[C@@H]1CCCCCCN1` is -2.73% [at 11.4 µM].
For `COc1cccc(Cn2c(=O)c(-c3cc(F)cc(F)c3)nc3cnc(N4CCN(C)CC4)nc32)c1`, the AC50 was 25.1 µM (active).
Same read-out and setting: with `COc1ccc(C(=O)N2CCC3(CCN(Cc4ccncc4)CC3)CC2)cc1` the figure was 15.8 µM (active); with `COc1ccc(CNc2ncncc2-c2ccccc2CN(C)C)c(OC)c1`, 0.398 µM (active).
Same read-out and setting: with `COc1ccc(NC(=O)N2CC[C@@]3(CCCN(C(=O)c4ccc(OC)cc4)C3)C2)cc1` the figure was 15.8 µM (active); with `COCOc1ccc(Br)cc1C(=O)[C@H]1O[C@H]1c1cccc(OC)c1`, 3.98 µM (active).
On to `O=C(Cn1nnc2ccccc21)N/N=C\C=C\c1ccccc1`, for which the “activity, negative = inhibition” value is -3.42%.
`O=C(Cc1cccs1)N1CCC(c2nc3c(nnn3Cc3ccccc3Cl)c(=O)[nH]2)CC1`: the AC50 is 3.16 µM (active).
As for `CC(C)NC(=O)N1CCC2(CC1)CCN(S(C)(=O)=O)CC2`, the “activity, negative = inhibition” value was -7.29%.
Consider `CN1CCN(c2ncc3nc(-c4ccccc4)c(=O)n(CCc4ccccc4)c3n2)CC1`, for which the “activity, negative = inhibition” value was -5.29%.
As to `COc1ccc(-c2cc3ccccc3n2CC(O)CNCCO)cc1` (centres undefined), the AC50 was 15.8 µM (active).
`Cc1cnc(NC(=O)CCCc2nc3ccccc3s2)s1`: the AC50 is 2 µM (active).
Still for that read-out and setting: with `CN(C)c1ccc(-c2nccc(NCc3ccccc3)n2)cc1` the figure was 7.94 µM (active); with `CCc1c(C)c(C#N)c2nc3ccccc3n2c1Nc1c(C)n(C)n(-c2ccccc2)c1=O`, 7.94 µM (active).
Take `COc1ccc2c(C)cc(N3CCOCC3)nc2c1`: the “activity, negative = inhibition” value was -8.84%.
